Structures are written as SMILES. “And” between values parts separate entries of the source, which are not always exact repeats. Identical values can stand only once. More than one record can exist for a structure, and the calls need not agree. The source made the active and inactive calls. Rule for the calls: active = hit-call score of the fitted dose curve at least 0.9, where 1 is the maximum; inactive = score below 0.9.

Experimental findings from PubChem BioAssay (EPA / NIEHS) are described below.

Read-out in the assay: Vascular cell adhesion molecule 1 (VCAM1), VCAM1 (gene 7412)
As to the kind of experiment: BSK_BF4T_VCAM1: BioMAP Diversity Plus: BF4T Assay for Vascular cell adhesion molecule 1 (VCAM1) Biomarker Activity (AID 2284249). Particulars: primary human bronchial epithelial cells with fibroblasts. The method, then:
BSK_BF4T is a cell-based, multiplexed-readout assay that uses bronchial epithelial cells and dermal fibroblasts, a human vascular primary cell, with measurements taken at 24 hours after chemical dosing in a microplate: 96-well plate.BSK_BF4T_VCAM1 is an assay component measured in the BSK_BF4T assay. It measures VCAM-1 antibody related to regulation of gene expression using ELISA technology.Data from the assay component BSK_BF4T_VCAM1 was analyzed at the endpoint, BSK_BF4T_VCAM1, in the positive analysis fitting direction relative to DMSO as the negative control and baseline of activity. Using a type of binding reporter, gain or loss-of-signal activity can be used to understand protein changes. To generalize the intended target to other relatable targets, this assay endpoint is annotated to the 'cell adhesion molecules' intended target family, where the subfamily is 'Immunoglobulin CAM'.
The levels of cell surface (or secreted, indicated by the prefix "s") biomarker endpoints were measured by ELISA. Overt cytotoxicity to cells in confluent adherent cultures (all systems other than the BT system) was assessed by measuring total protein levels using sulforhodamine B (SRB) staining in parallel cultures at the time of biomarker measurements, indicated as SRB endpoints. For proliferation assays for adherent cell types, individual cell types are cultured at sub-confluence and relative cell numbers quantified by SRB staining at time points optimized for each system (48 h: 3C and CASM3C systems; 72 h: BT and HDF3CGF systems; 96 h: SAg system). SRB was performed by staining cells with 0.1% SRB after fixation with 10% TCA and reading wells at 560 nm.Viability and proliferation of PBMC (T cells) was quantified by Alamar Blue reduction for the SAg and BT systems. For PBMC viability (referred to as PBMC Cytotoxicity within the assay endpoint names), cells were plated (75,000/well in a 96-well plate) and then chemical samples added for 1 h before addition of activators, SEB and TSST-1 (20 ng/mL final concentration each). Cells were incubated for 90 h. Then, Alamar Blue (20 uL/well) (Invitrogen, Cat DAL1100) was added for 6 h, and the plates were read with a fluorescence microplate reader at 546/580 nm (excitation/emission). For PBMC proliferation, cells were plated and activated as above but incubated for only 16 h prior to addition of Alamar Blue. Plates were read after 6 h.
Turning to `O=C(O)C(F)(F)C(F)(F)C(F)(F)C(F)(F)C(F)(F)C(F)(F)C(F)(F)C(F)(F)Cl`, the outcome was inactive and the half-maximal activity concentration (AC50) – broadly, the concentration giving half of the maximal activity seen – was 7.26 µM (active).

Consider `FC(F)(I)C(F)(F)C(F)(F)C(F)(F)I`, for which the AC50 was 41.5 µM (active) and 47 µM (active) and 30 µM (active). In the case of `FC(F)(Br)C(F)(F)C(F)(F)C(F)(F)C(F)(F)C(F)(F)Br`, the outcome was inactive. Same read-out and setting: in the case of `FC(F)(F)C(F)(F)C(F)(F)N(C(F)(F)C(F)(F)C(F)(F)F)C(F)(F)C(F)(F)C(F)(F)F` it was “inactive”; in that of `CCCCCCCCC(F)(F)C(F)(F)C(F)(F)C(F)(F)C(F)(F)C(F)(F)F`, “inactive”.

`FC(F)(F)C(F)(F)C(F)(F)C(F)(F)C(F)(F)C(F)(F)CCS`: the outcome was inactive.

Take `FC(F)(F)C(F)(F)C(F)(F)C(F)(F)C(F)(F)C(F)(F)CC1CO1` (stereo not given): the outcome was inactive. For `O=S(=O)(O)C(F)(F)C(F)(F)C(F)(F)C(F)(F)C(F)(F)C(F)(F)C(F)(F)F`, the result was inactive. `O=C(O)C(F)(F)C(F)(F)C(F)(F)C(F)(F)F`: the result was inactive.

For the compound `FC(F)(F)C(F)(F)C(F)(F)C(F)(F)C(F)(F)C(F)(F)C(F)(F)C(F)(F)F`, the outcome was inactive. Still for that read-out and setting: in the case of `O=S(=O)(OCC(F)F)C(F)(F)F` it was “inactive”. In the case of `C=CC(F)(F)C(F)(F)C(F)(F)C(F)(F)C(F)(F)C(F)(F)C(F)(F)C(F)(F)F`, the result was inactive. The same measure, in the same setting: in the case of `O=C(O)C(F)(F)C(F)(F)C(F)(F)C(F)(F)C(F)(F)C(F)(F)C(F)(F)C(F)(F)C(F)(F)C(F)(F)C(F)(F)C(F)(F)C(F)(F)F` it was “inactive”; in that of `FC1CC(F)(F)C(F)(F)C1(F)F` (stereo not given), “inactive”; in that of `FC(F)(F)C(F)(F)C(F)(F)C(F)(F)C(F)(F)CCI`, “inactive”. On the same count and under the same terms, in the case of `OCC(F)(F)C(F)(F)C(F)(F)C(F)F` it was “inactive”; in that of `O=P(O)(O)OCCC(F)(F)C(F)(F)C(F)(F)C(F)(F)C(F)(F)C(F)(F)F`, “inactive”.

As to `C=CC(F)(F)C(F)(F)C(F)(F)C(F)(F)C(F)(F)C(F)(F)C(F)(F)C(F)(F)C=C`, the outcome was inactive. Turning to `C=CC(=O)OCC(F)(F)C(F)(F)C(F)(F)C(F)(F)COC(=O)C=C`, the concentration at half-maximal activity (AC50) was 7.96 µM (active) and 10.9 µM (active).

For `O=C(O)C(F)(F)C(F)(F)C(F)(F)C(F)(F)C(F)(F)C(F)(F)C(F)(F)C(F)(F)C(F)(F)C(F)(F)C(F)(F)C(F)(F)F`, the result was inactive. Same read-out and setting: in the case of `O=C(CC(=O)C(F)(F)C(F)(F)F)C(F)(F)F` it was “inactive”. Regarding `O=C(O)C(F)(F)C(F)(F)C(F)(F)C(F)(F)C(F)(F)C(F)(F)C(F)(F)C(F)(F)C(F)(F)C(F)F`, the half-maximal activity concentration (AC50) is 7.76 µM (active) and the outcome was inactive. On to `NC(=O)C(F)(F)C(F)(F)C(F)(F)C(F)(F)F`, for which the result was inactive.

Regarding `OCC(F)(F)C(F)(F)C(F)(F)F`, the outcome was inactive. As to `Cc1ccc(S(=O)(=O)OCC(F)(F)C(F)(F)C(F)(F)C(F)(F)C(F)(F)C(F)F)cc1`, the outcome was inactive.

For `O=C(O)C(F)(OC(F)(F)C(F)(OC(F)(F)C(F)(F)C(F)(F)F)C(F)(F)F)C(F)(F)F` (stereo not given), the outcome was inactive. As to `C=C(C)C(=O)OCC(F)(F)C(F)(F)C(F)(F)C(F)(F)C(F)(F)C(F)(F)C(F)(F)F`, the outcome was inactive. Same read-out and setting: in the case of `C=CC(=O)OCC(F)(F)C(F)(F)C(F)(F)C(F)(F)C(F)(F)C(F)(F)C(F)(F)F` it was “inactive”; in that of `FC(F)(F)C(F)(F)CNCC(F)(F)C(F)(F)F`, “inactive”. Turning to `FC(F)(F)C(F)(F)C(F)(F)CI`, the outcome was inactive.

Consider `O=C(O)C(F)(F)C(F)(F)F`, for which the result was inactive.

Take `OCCCC(F)(F)C(F)(F)C(F)(F)C(F)(F)C(F)(F)C(F)(F)C(F)(F)F`: the AC50 was 38.1 µM (active) and 42.2 µM (active). For the compound `FC(F)(F)C(F)(F)C(F)(F)C(F)(F)C(F)(F)C(F)(F)C(F)(F)Br`, the outcome was inactive. For `O=C(O)C(F)(OC(F)(F)C(F)(OC(F)(F)C(F)(OC(F)(F)C(F)(F)C(F)(F)F)C(F)(F)F)C(F)(F)F)C(F)(F)F` (stereo not given), the result was inactive. `O=C(O)C(F)(F)C(F)(F)C(F)F`: the outcome was inactive. In the case of `O=C(O)C=C(C(F)(F)F)C(F)(F)F`, the outcome was inactive. In the case of `OCCCC(F)(F)C(F)(F)C(F)(F)F`, the outcome was inactive. As for `O=C(O)C(F)(F)C(F)(F)OC(F)(F)F`, the outcome was inactive.
